Bioassay records (PubChem)
HT1080 IDH1KD tx: toxicity to HT-1080 IDH1 knockdown cells (counter line) | Potency, µM (doses to about 46.1 µM), for inactives: top-dose activity, negative = toxicity, usual class: cytotoxic | HT-1080 IDH1 knockdown viability, ATP luminescence, 48 h | 360,000 tested, 2% active;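 note: potency is the fitted concentration of half-maximal effect; 0% = DMSO wells and -100% = cell-free medium wells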
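CellTiter-Glo luminescence after 48 h compound exposure at 37 degrees C of IDH1-knockdown HT-1080 cells in 5% FBS RPMI. %Activity scaled between DMSO wells and cell-free media wells, with curves fitted and assigned curve classes.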
DT40 TDP1 CPT: growth inhibition of DT40 Tdp1-/-;hTDP1 cells with camptothecin (screen for TDP1 inhibitors); chicken DT40 Tdp1-/-;hTDP1 cells + 20 nM CPT, ATP luminescence, 48 h; Potency, µM (titrated, usually from 46.2 µM), inactives show at the top dose activity change, negative = growth inhibition, actives largely listed as inhibitors; 420,000 tested, 12% active; note: potency is the fitted concentration of half-maximal effect; nearly all actives have a fitted effect of over 55% in size
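Cell growth measured by CellTiter-Glo luminescence after a minimum 48 h, 37 C compound exposure with 20 nM CPT in Tdp1-knockout DT40 cells stably expressing hTDP1, seeded 400/well; qHTS titration format.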
IL1B secr inh: blocks inflammasome-driven IL-1 beta release | THP-1 LPS/ATP IL-1B secretion, AlphaLISA, 16 h; stronger effect = lower value | activity change, % at 57.5 µM | 360,000 tested, 4.7% active | AID 743279; in the data active = activity change below about -50%; inconclusive = mostly about -30% to -49%
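Secreted IL-1B measured by AlphaLISA bead assay after 16 h compound exposure of THP-1 cells; compounds (final up to 57.5 uM) added 1 h before LPS (250 ng/mL) and ATP (1.25 mM) stimulation; lower signal means less secretion.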
TDP1 cell noCPT: qHTS for Inhibitors of human tyrosyl-DNA phosphodiesterase 1 (TDP1): qHTS in cells in absence of CPT | AID 686978, 2013 | 420,000 tested, 15% active | DT40 Tdp1-/- hTDP1 cells, no CPT, ATP luminescence, 48 h | Potency, µM (top dose mostly 46.2 µM), for inactives: at the top dose activity change, negative = growth inhibition, hits mostly inhibitors; note: potency is the fitted concentration of half-maximal effect; nearly all actives have a fitted effect of over 55% in size
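Compound effects on proliferation are scored in DT40 Tdp1-/-;hTDP1 cells in the absence of CPT. ATP levels (CellTiter-Glo luminescence) are recorded after a ≥48 hr, 37 °C incubation.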
HT1080NT lethal: kills 2HG-producing HT-1080-NT fibrosarcoma cells. AID 686970. HT-1080-NT fibrosarcoma viability, CellTiter-Glo ATP luminescence, 48 h. 360,000 tested, 1.6% active. Potency, µM (top dose mostly 46.1 µM), for inactives: at the highest dose activity, negative = less viability, hits mostly cytotoxic;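 note: NT is the 2HG producing partner of a matched IDH1 knockdown line; potency is the fitted concentration of half-maximal effect; 0% = DMSO-treated cells and -100% = media-only wells without cells; nearly all actives have a fitted effect of over 55% in size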
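Viability by CellTiter-Glo luminescence after 48 h compound exposure at 37C of HT-1080-NT cells (750/well, RPMI, 5% FBS). % activity scaled between DMSO wells and medium-only wells, then curve-fitted and categorized by curve class.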
Starred values were filed as active, the others as inactive; ? = inconclusive; · = no result given. Only some compounds are listed: those with a hit (about 19% of all), similar ones and a draw of the others. Unless noted, calls come from the whole dose curve; as a rule, active = well fitted curve in the direction sought with a large enough effect; inconclusive = small, poorly fitted or top-dose-only effect, or another doubt; inactive = no such curve, though single readings can be large; an effect the other way counts as inactive or inconclusive. Unless noted, % is set by controls: 0 for no effect and ±100 for the full control effect.

SMILES	HT1080 IDH1KD tx	DT40 TDP1 CPT	IL1B secr inh	TDP1 cell noCPT	HT1080NT lethal
Cc1ccc(C(=O)C2CCN(CC(=O)Nc3nc(C)cs3)CC2)cc1	1%	21µM*	-3	16µM*	0%
CCCCC(=O)Nc1ccc2nc(SCC(=O)N3CCc4ccccc43)sc2c1	·	15µM*	·	5.8µM*	·
CSc1ccc(NC(=O)C2(C)CCN2C(=O)c2cc(C)n(C)n2)cc1 (configuration not stated)	8%	?	-4	21µM*	2%
COc1ccccc1-c1cccc([C@@H]2C[C@H]3[C@H](CON3C)CN2Cc2cc(Cl)cc(Cl)c2)c1	-1%	?	1	?	-4%
CCNC(=O)C(=O)Nc1ccc2c(c1)N(S(=O)(=O)c1cccs1)CCC2	-14%	?	21	?	0%
Cc1cc(C)cc(OCc2nc3ncc(Br)cc3[nH]2)c1	?	2.3µM*	41	2.3µM*	?
COc1ccc(-c2cc(C(F)(F)F)nc(N3CCCCC3)n2)cc1OC	12%	?	15	?	25%
NS(=O)(=O)c1ccc(CCNC(=O)CNC(=O)c2ccc(Oc3ccccc3)cc2)cc1	-16%	17%	-18	0%	-23%
COc1ccc(-n2c(=O)c3c4c(sc3n(CC(N)=O)c2=O)CCCCC4)cc1	12%	-11%	-8	-8%	-4%
CCOc1ccc(-c2nonc2NC(=O)c2oc3ccc(Cl)cc3c2C)cc1	·	0.92µM*	·	0.92µM*	·
c1ccc(Nc2nc(N3CCCCC3)nc(N3CCNCC3)n2)cc1	?	29µM*	-65*	18µM*	?
Cc1ccc(S(=O)(=O)N2CCN(c3nc(-c4ccnnc4)nc4ccccc34)CC2)cc1	11%	?	·	16µM*	4%
Cc1c(C(=O)Nc2cccnc2)oc2ccc(Br)cc12	?	?	6	?	?
O=[N+]([O-])c1ccc2nc(-c3ccncc3)[nH]c2c1	-2%	?	51	?	3%
O=C(OCC(=O)C12CC3CC(CC(C3)C1)C2)c1cccnc1	18%	-12%	9	-17%	-6%
CSc1nc(N)nc2c1ncn2CC(=O)Nc1ccc(C)c(C)c1	-1%	13µM*	24	15µM*	-4%
COc1cc(C(=O)NC2CCCC2)c(Br)c(OC)c1OC	15%	-20%	8	15%	2%
O=C(CSc1nncc(=O)[nH]1)Nc1cccc([N+](=O)[O-])c1	-27%	?	?	?	-9%
COc1ccc(OCC2c3cc(OC)c(OC)cc3CCN2C(=O)COc2ccc(Cl)cc2Cl)cc1 (configuration not stated)	·	?	·	16µM*	·
CC1=C(C(=O)Nc2ccccc2C(=O)NCc2ccccc2)SCCO1	-9%	?	-8	?	3%
N#Cc1cccc(-c2nc3cnc(Nc4ccccc4)nc3n(C[C@H]3CCCO3)c2=O)c1	·	9%	·	-5%	·
C[C@@H]1[C@H]2CCCC[C@H]2CN(C(=O)OC(C)(C)C)[C@@H]1CC(=O)c1ccccc1	-6%	?	12	16µM*	-8%
COc1cc(OC)cc(C(=O)Nc2cc(NC(=O)c3ccco3)ccc2OC)c1	?	23µM*	-23	18µM*	-12%
CC(C)CCN(Cc1ccco1)C(=O)c1cc2c(Cl)nc3ccccc3c2s1	·	?	·	16µM*	·
O=C(C1CCCN(S(=O)(=O)c2cc(Cl)ccc2Cl)C1)N1CCOCC1 (configuration not stated)	-2%	-5%	19	2%	2%
SMILES	HT1080 IDH1KD tx	DT40 TDP1 CPT	IL1B secr inh	TDP1 cell noCPT	HT1080NT lethal
CC(C)C[C@H]1CN([C@@H](Cc2ccc(O)cc2)CN2CCC[C@H]2CN2C(=O)C(=O)NC[C@@H]2Cc2ccccc2)C(=O)C(=O)N1CC1CCCCC1	-29%	?	?	21µM*	-19%
Cc1ccc(-c2nnc3c4ccccc4c(C)nn23)cc1S(=O)(=O)N1CCN(C)CC1	-8%	?	21	-28%	3%
CC(=O)c1cccc(NC(=O)/C(=C\c2cccnc2)NC(=O)c2ccco2)c1	15%	-7%	16	1%	9%
CC(C)(C)OC(=O)N(CCc1ccccc1)Cc1ccc(OCc2cccc(NC(=O)/C=C/c3ccccc3)c2)cc1	4%	-20%	-7	-24%	1%
O=C(Nc1cccc(Cl)c1)c1ccc2sc([C@H]3C[C@H](O)[C@@H](CO)O3)nc2c1	?	26µM*	2	23µM*	-13%
CN(C)/C=C/C(=C\C(=O)C(F)(F)F)Nc1ccc(C(F)(F)F)cc1	-3%	?	13	18µM*	-1%
Nc1cc(Cl)ccc1C(=O)OCC(=O)NCc1cccs1	0%	?	-85*	?	-3%
Cc1ccc(C(=O)N2CCCC(C(=O)Nc3cccc(-c4ccc(F)cc4)c3)C2)cn1 (configuration not stated)	-15%	16µM*	-28	8.2µM*	-25%
CCn1c(SCC(=O)Nc2ccccc2)nc2c1c(=O)n(C)c(=O)n2C	0%	-17%	24	-17%	-7%
Clc1ccc(-c2nc3ccncc3[nH]2)cc1	?	10µM*	4	?	?
